Test results published in the supplement of paper PMC13094657.
± gives the standard deviation of the averaged measurements.

Assays:
[1] = system: MDA-MB-231; assay: cell viability relative to vehicle unstimulated control (fraction); higher = more viable cells; details: pre-treatment time: 18 h then 24 h IFNg/TNF
[2] = system: MDA-MB-231; assay: kynurenine production, fold change vs DMSO IFNg/TNF control; higher = more kynurenine produced (less inhibition); details: pre-treatment time: 18 h then 24 h IFNg/TNF
Outline: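 MDA-MB-231 cells were seeded in 96-well plates at 7 × 10^4/well and, 24 h later, pre-treated for 18 h with each natural product in 0.1% DMSO. They were then stimulated for 24 h at 37°C with IFNγ (1 U/ml) and TNF (6.25 ng/ml). Supernatants were treated with trichloroacetic acid and p-dimethylaminobenzaldehyde and read at 492 nm against 0–100 μM standards. Kynurenine production is expressed as fold change over cytokine-stimulated vehicle wells on the same plate and, in the first screening round, averaged across duplicate plates.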
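For cell viability relative to vehicle unstimulated control in this document: viability of the cells left after supernatant collection, read with Deep Blue dye added for 4 h, as absorbance at 570 nm minus 600 nm.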

Row | Compound | cell viability [1] | kynurenine production [2]
1 | C[C@@H]1C[C@@H]([C@@H](O)C(C)(C)O)O[C@H]2C[C@@]3(C)C(=C12)C[C@H](O)[C@H]1[C@@]2(C)CCC(=O)C(C)(C)[C@@H]2CC[C@@]13C [Alisol F] (compound dose: 10 uM) | 0.991 ± 0.032 | 0.848 ± 0.048
2 | C=C1C(=O)O[C@H]2C[C@@H](C)[C@@H]3[C@@H](OC(C)=O)C[C@H](O)[C@@]3(C)[C@@H](OC(C)=O)[C@H]12 [Britannin] (compound dose: 10 uM) | 1.01 ± 0.043 | 0.268 ± 0.075
3 | C[C@H](CC[C@@H](O[C@@H]1O[C@H](CO[C@@H]2O[C@H](CO)[C@@H](O)[C@H](O)[C@H]2O)[C@@H](O)[C@H](O)[C@H]1O)C(C)(C)O)[C@H]1CC[C@@]2(C)[C@@H]3CC=C4[C@@H](CC[C@H](O[C@@H]5O[C@H](CO)[C@@H](O)[C@H](O)[C@H]5O)C4(C)C)[C@]3(C)[C@H](O)C[C@]12C [Mogroside III] (compound dose: 10 uM) | 0.857 ± 0.018 | 0.997 ± 0.13
4 | C=C1C(OC(C)=O)C(OC(C)=O)C(OC(=O)c2cccnc2)C(C)(C)C=CC(C)C(OC(C)=O)C2(O)CC(C)(OC(C)=O)C(OC(=O)c3ccccc3)C2C1OC(C)=O (stereo not given) [Pepluanin A] (compound dose: 10 uM) | 1.11 ± 0.017 | 0.806 ± 0.06
5 | C=C1C(=O)O[C@@H]2/C=C(\C)[C@@H](OC(C)=O)C/C=C(\COC(C)=O)C[C@@H](OC(=O)/C(C)=C/CO)[C@@H]12 [Eupalinolide B] (compound dose: 10 uM) | 0.899 ± 0.057 | 0.26 ± 0.0058
6 | C=C1C[C@@]23CC[C@H]4[C@@](C)(CCC[C@@]4(C)C(=O)O[C@@H]4O[C@H](CO)[C@@H](O)[C@H](O[C@@H]5O[C@H](CO)[C@@H](O)[C@H](O)[C@H]5O)[C@H]4O[C@@H]4O[C@H](CO)[C@@H](O)[C@H](O)[C@H]4O)[C@@H]2CC[C@]1(O[C@@H]1O[C@H](CO)[C@@H](O)[C@H](O[C@@H]2O[C@H](CO)[C@@H](O)[C@H](O)[C@H]2O)[C@H]1O[C@@H]1O[C@H](CO)[C@@H](O)[C@H](O)[C@H]1O)C3 [Rebaudioside M] (compound dose: 10 uM) | 0.939 ± 0.012 | 0.742 ± 0.12
7 | C[C@H]1O[C@@H](O[C@H]2[C@@H](O)C[C@H](O[C@H]3[C@@H](O)C[C@H](O[C@H]4CC[C@@]5(C)[C@H](CC[C@@H]6[C@@H]5C[C@@H](O)[C@]5(C)[C@@H](C7=CC(=O)OC7)CC[C@]65O)C4)O[C@@H]3C)O[C@@H]2C)C[C@H](O)[C@@H]1O [Digoxin] (compound dose: 10 uM) | 0.543 ± 0.066 | 0.103 ± 0.071
8 | CC1(C)O[C@H]2CC(=O)OC[C@]23[C@H]2CC[C@@]4(C)[C@H](c5ccoc5)OC(=O)[C@H]5O[C@]54[C@]2(C)C(=O)C[C@@H]13 [Limonin] (compound dose: 10 uM) | 0.9819 ± 0.0068 | 0.86 ± 0.3
9 | CC1(C)CC[C@]2(C(=O)O)CC[C@]3(C)C(=CC[C@@H]4[C@@]5(C)CC[C@H](O)C(C)(C)[C@@H]5CC[C@]43C)[C@@H]2C1 [Oleanolic Acid] (compound dose: 10 uM) | 0.984 ± 0.035 | 0.778 ± 0.07
10 | C[C@@H]1O[C@@H](O[C@H]2[C@H](O[C@H]3CC[C@@]4(C)[C@@H](CC[C@]5(C)[C@@H]4CC=C4[C@@H]6CC(C)(C)CC[C@]6(C(=O)O[C@@H]6O[C@H](CO[C@@H]7O[C@H](CO)[C@@H](O)[C@H](O)[C@H]7O)[C@@H](O)[C@H](O)[C@H]6O)CC[C@]45C)[C@]3(C)CO)OC[C@H](O)[C@@H]2O)[C@H](O)[C@H](O[C@@H]2O[C@H](CO)[C@@H](O[C@@H]3O[C@H](CO)[C@@H](O)[C@H](O)[C@H]3O)[C@H](O)[C@H]2O)[C@H]1O [Macranthoidin B] (compound dose: 10 uM) | 0.9895 ± 0.0011 | 0.787 ± 0.18
11 | C[C@@H]1C[C@@H]2O[C@@]3(O[C@@H]2C(C)(C)O)[C@H](O)[C@@]2(C)[C@@H]4CC[C@H]5C(C)(C)[C@@H](O)CC[C@@]56C[C@@]46CC[C@]2(C)[C@@H]13 [Cimigenol] (compound dose: 10 uM) | 1.03 ± 0.066 | 0.778 ± 0.31
12 | CC(=O)O[C@H]1CC/C(C)=C/CC/C(C)=C/C[C@]2(C(C)C)CC[C@@]1(C)O2 [Incensole Acetate] (compound dose: 10 uM) | 1.11 ± 0.01 | 0.941 ± 0.18
13 | CC(C)c1cccc(=O)c(O)c1 [Hinokitiol] (compound dose: 10 uM) | 0.9746 ± 0.0011 | 0.423 ± 0.025
14 | CC(C)(O[C@@H]1O[C@H](CO)[C@@H](O)[C@H](O)[C@H]1O)[C@@H]1CC[C@](O)(CO)[C@H]2CC(=O)[C@@](C)(O)[C@@H]2C1 [Atractyloside A] (compound dose: 10 uM) | 0.986 ± 0.03 | 0.854 ± 0.057
15 | C=C(C(=O)O)[C@@H]1CC[C@@H](C)[C@@H]2CCC(C)=C[C@@H]21 [Artemisinic acid] (compound dose: 10 uM) | 1.08 ± 0.11 | 0.889 ± 0.031
16 | C[C@@H]1O[C@@H](O[C@@H]2[C@@H](O)[C@H](O[C@H]3CC[C@]4(C)[C@H]5CC=C6[C@@H]7CC(C)(C)CC[C@]7(C(=O)O[C@@H]7O[C@H](CO)[C@@H](O)[C@H](O)[C@H]7O)CC[C@@]6(C)[C@]5(C)CC[C@H]4C3(C)C)O[C@H](C(=O)O)[C@H]2O)[C@H](O)[C@H](O)[C@H]1O (compound dose: 10 uM) | 0.941 ± 0.015 | 0.932 ± 0.11
17 | C[C@@H]1O[C@@H](O[C@H]2[C@H](O[C@H]3CC[C@@]4(C)[C@@H](CC[C@]5(C)[C@@H]4CC=C4[C@@H]6CC(C)(C)CC[C@]6(C(=O)O[C@@H]6O[C@H](CO[C@@H]7O[C@H](CO)[C@@H](O[C@@H]8O[C@@H](C)[C@H](O)[C@@H](O)[C@H]8O)[C@H](O)[C@H]7O)[C@@H](O)[C@H](O)[C@H]6O)CC[C@]45C)[C@]3(C)CO)OC[C@H](O)[C@@H]2O)[C@H](O)[C@H](O)[C@H]1O [Hederacoside C] (compound dose: 10 uM) | 1.05 ± 0.024 | 1.25 ± 0.18
18 | C[C@@H]1CC[C@]2(C(=O)O)CC[C@]3(C)C(=CC[C@@H]4[C@@]5(C)CC[C@H](O)[C@@](C)(CO)[C@@H]5CC[C@]43C)[C@@H]2[C@]1(C)O [Rotundic acid] (compound dose: 10 uM) | 0.8829 ± 0.0033 | 0.929 ± 0.021
19 | C=C1CC[C@H]2[C@@H](/C=C(\C)C(=O)[C@@]3(OC(C)=O)C[C@H](C)[C@H](OC(=O)c4cccnc4)[C@@H]3[C@H]1OC(C)=O)C2(C)C [Euphorbia factor L8] (compound dose: 10 uM) | 1.1 ± 0.075 | 0.89 ± 0.083
20 | C[C@H]1[C@H](C)CC[C@]2(C(=O)O)CC[C@]3(C)C(=CC[C@@H]4[C@@]5(C)C[C@@H](O)[C@H](O)[C@@](C)(CO)[C@@H]5[C@H](O)C[C@]43C)[C@H]12 [Madecassic acid] (compound dose: 10 uM) | 0.899 ± 0.14 | 0.839 ± 0.093
21 | O=C(O)c1cncc(C(=O)O)c1 [3-5-pyridinedicarboxylic acid] (compound dose: 10 uM) | 1.04 ± 0.044 | 0.983 ± 0.025
22 | CC(=O)O[C@]12CCC(C)=CC[C@]13CC[C@H]2[C@@](C)(/C=C/C=C(\C)C(=O)O)OC3=O [Pseudolaric Acid  A] (compound dose: 10 uM) | 0.834 ± 0.11 | 0.449 ± 0.12
23 | CO[C@@H]1C=C2[C@@H]3CC(C)(C)CC[C@]3(CO)[C@H](O)C[C@@]2(C)[C@]2(C)CC[C@H]3[C@](C)(CO)[C@@H](O[C@@H]4O[C@H](C)[C@H](O)[C@H](O[C@@H]5O[C@H](CO)[C@@H](O)[C@H](O)[C@H]5O)[C@H]4O)CC[C@]3(C)[C@@H]12 [Saikosaponin B4] (compound dose: 10 uM) | 1.12 ± 0.026 | 0.923 ± 0.21
24 | CCCCCCCCCCCCCC(=O)O[C@@]12[C@H](O)[C@@H](C)[C@@]3(O)[C@@H](C=C(CO)C[C@]4(O)C(=O)C(C)=C[C@@H]34)[C@H]1C2(C)C [Phorbol 13-myristate] (compound dose: 10 uM) | 1.03 ± 0.065 | 0.635 ± 0.081
25 | COc1cc(C(C)=O)cc(OC)c1O [Acetosyringone] (compound dose: 10 uM) | 1.05 ± 0.032 | 0.885 ± 0.087
26 | C[C@@H]1O[C@@H](O[C@H]2[C@H](O[C@H]3[C@H](O[C@H]4CC[C@]5(C)[C@H]6CC=C7[C@@H]8CC(C)(C)CC[C@]8(C(=O)O)CC[C@@]7(C)[C@]6(C)CC[C@H]5C4(C)C)OC[C@H](O)[C@@H]3O)O[C@H](CO)[C@@H](O)[C@@H]2O)[C@H](O)[C@H](O)[C@H]1O [Raddeanin A] (compound dose: 10 uM) | 0.0234 ± 0.033 | 0.116 ± 0.011
27 | C=C[C@@]1(C)CC(=O)[C@]2(O)[C@@]3(C)[C@@H](O)CCC(C)(C)[C@@H]3[C@H](O)[C@H](OC(C)=O)[C@@]2(C)O1 [Forskolin] (compound dose: 10 uM) | 0.785 ± 0.079 | 1.37 ± 0.25
28 | CC(C)=CCC[C@](C)(O[C@@H]1O[C@H](CO)[C@@H](O)[C@H](O)[C@H]1O)[C@H]1CC[C@]2(C)[C@@H]1[C@H](O)C[C@@H]1[C@@]3(C)CC[C@H](O)C(C)(C)[C@@H]3[C@@H](O[C@@H]3O[C@H](CO)[C@@H](O)[C@H](O)[C@H]3O)C[C@]12C [Ginsenoside Rg1] (compound dose: 10 uM) | 0.975 ± 0.025 | 0.782 ± 0.22
29 | C=C1C(=O)[C@@]23[C@@H]4OC5O[C@@]2(O)[C@@H](O)[C@@H]2C(C)(C)CC[C@@H](O)[C@]52[C@@H]3CC[C@@H]14 [Ponicidin] (compound dose: 10 uM) | 0.9 ± 0.21 | 0.404 ± 0.15
30 | COc1ccc(-c2coc3cc(O)ccc3c2=O)cc1 [Formononetin] (compound dose: 10 uM) | 0.988 ± 0.032 | 0.873 ± 0.0092
